In PubChem BioAssay (Tox21):
Records with an inconclusive call do not appear. Calls of active or inactive are those of the source. Unless noted, calls follow the shape of the full dose curve.

Assays:
[1] = Nuclear factor erythroid 2-related factor 2/antioxidant responsive element (Nrf2/ARE) small molecule agonists: qHTS cell viability counter screen in human keratinocytes (AID 1919968; active = well fitted curve in the direction sought with a large enough effect in the repeat runs; an effect the other way counts as inactive or inconclusive; also: nearly all actives have a fitted effect of over 55% in size; also: potency is read from the fitted curve at half-maximal effect)
In short: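 Cells of the KeratinoSens line were plated at 1,500 per well and left for 5 h before compound transfer from DMSO stocks. After a 23 h incubation (37 C, 5% CO2), CellTiter-Fluor was added. Signal was taken as fluorescence intensity 1 h later.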

[2] = Nuclear factor erythroid 2-related factor 2/antioxidant responsive element (Nrf2/ARE) small molecule agonists: luciferase reporter gene qHTS assay in human keratinocytes (AID 1919969); also: nearly all actives have a fitted effect of over 35% in size; also: potency is read from the fitted curve at half-maximal effect
[3] = molecular target: Gonadotropin-releasing hormone receptor (Homo sapiens) (UniProt P30968); assay: Human gonadotropin-releasing hormone receptor (GnRHR) small molecule agonists, calcium flux assay in GnRHR-HEK293 cells (AID 1920063); also: nearly all actives have a fitted effect of over 35% in size
Gonadotropin-releasing hormone receptor (Homo sapiens), sequence (P30968 whole entry, looked up): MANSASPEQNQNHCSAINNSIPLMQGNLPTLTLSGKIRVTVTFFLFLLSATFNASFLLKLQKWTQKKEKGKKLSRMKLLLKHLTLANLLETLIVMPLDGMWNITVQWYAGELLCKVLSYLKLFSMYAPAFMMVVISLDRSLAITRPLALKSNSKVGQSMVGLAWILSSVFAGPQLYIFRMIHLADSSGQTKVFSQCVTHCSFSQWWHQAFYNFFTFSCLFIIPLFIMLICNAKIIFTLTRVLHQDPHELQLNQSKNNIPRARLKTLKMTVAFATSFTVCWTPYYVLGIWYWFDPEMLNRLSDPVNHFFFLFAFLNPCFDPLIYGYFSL
In short: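 Compounds dissolved in DMSO are pin-transferred onto dye-loaded GnRHR-HEK293 cells, which were seeded 18 h before at 37 C/5% CO2. Calcium signal is read as fluorescence intensity at 1 s intervals for 3 min.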

[4] = molecular target: KiSS-1 receptor (Homo sapiens) (UniProt Q969F8); assay: Human kisspeptin (KISS1R) small molecule agonists, calcium flux assay in KISS1R-HEK293 cells (AID 1920064; active = well fitted curve in the direction sought with a large enough effect in the repeat runs; an effect the other way counts as inactive or inconclusive)
KiSS-1 receptor (Homo sapiens), sequence (Q969F8 whole entry, looked up): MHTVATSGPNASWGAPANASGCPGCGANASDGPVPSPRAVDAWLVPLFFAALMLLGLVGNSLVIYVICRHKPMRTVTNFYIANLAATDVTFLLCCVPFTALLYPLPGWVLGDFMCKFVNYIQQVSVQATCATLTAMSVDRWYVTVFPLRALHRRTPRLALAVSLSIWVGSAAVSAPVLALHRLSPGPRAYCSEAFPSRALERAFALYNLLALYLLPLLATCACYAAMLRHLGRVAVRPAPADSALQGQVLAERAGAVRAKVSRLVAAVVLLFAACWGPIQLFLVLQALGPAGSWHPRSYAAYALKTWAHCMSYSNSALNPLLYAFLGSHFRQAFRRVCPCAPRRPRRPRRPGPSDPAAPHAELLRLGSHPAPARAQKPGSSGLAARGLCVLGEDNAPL
In short: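 Cell line: HEK293, stable human KISS1R. Dye loading 1 h at 37 C after 18 h culture. Read: kinetic fluorescence, 480/540 nm, 3 min at 1 s intervals.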

[5] = G protein-coupled receptor (GPCR) small molecule agonists, calcium flux assay: HEK293 wild type cell line counter screen (AID 1920065)
In short: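 Tox21 10K compounds, 15 concentrations each in triplicate, pin-transferred in DMSO onto dye-loaded cells; kinetic read at 480/540 nm for 3 min, 1 s intervals.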

[6] = p53 small molecule agonists, cell-based qHTS assay with human liver microsomes (AID 1963577)
In short: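 p53RE-bla reporter cells were pre-incubated 5 h at 37 C, then treated with compounds plus human liver microsomes (0.5 mg/mL final) and NADPH (0.5 mg/mL final) for 16 h at 37 C. Beta-lactamase activity was read by LiveBLAzer fluorescence after 2 h at room temperature.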

[7] = p53 small molecule agonists, cell-based qHTS assay with rat liver microsomes (AID 1963578)
In short: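 p53RE-bla cells were exposed to compounds together with rat liver microsomes (0.5 mg/mL final) and NADPH (0.5 mg/mL final) for 16 h at 37 C, then read by LiveBLAzer beta-lactamase fluorescence after 2 h at room temperature.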

[8] = p53 small molecule agonists, cell-based qHTS assay with human liver microsomes: qHTS cell viability counter screen (AID 1963579); also: nearly all actives have a fitted effect of over 45% in size; also: potency is read from the fitted curve at half-maximal effect
In short: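 p53RE-bla cells (4,000/well) were pre-incubated 5 h at 37 C, then given compounds in DMSO plus human liver microsomes (0.5 mg/mL final) and NADPH (0.5 mg/mL final) for 16 h at 37 C. Viability was read by CellTiter-Glo luminescence.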

[9] = molecular target: 5-hydroxytryptamine receptor 2A (Homo sapiens) (UniProt P28223); assay: 5-hydroxytryptamine receptor 2A (HTR2A) small molecule antagonists, cell-based qHTS assay (AID 1963586); also: nearly all actives have a fitted effect of over 45% in size
5-hydroxytryptamine receptor 2A (Homo sapiens), sequence (P28223 whole entry, looked up): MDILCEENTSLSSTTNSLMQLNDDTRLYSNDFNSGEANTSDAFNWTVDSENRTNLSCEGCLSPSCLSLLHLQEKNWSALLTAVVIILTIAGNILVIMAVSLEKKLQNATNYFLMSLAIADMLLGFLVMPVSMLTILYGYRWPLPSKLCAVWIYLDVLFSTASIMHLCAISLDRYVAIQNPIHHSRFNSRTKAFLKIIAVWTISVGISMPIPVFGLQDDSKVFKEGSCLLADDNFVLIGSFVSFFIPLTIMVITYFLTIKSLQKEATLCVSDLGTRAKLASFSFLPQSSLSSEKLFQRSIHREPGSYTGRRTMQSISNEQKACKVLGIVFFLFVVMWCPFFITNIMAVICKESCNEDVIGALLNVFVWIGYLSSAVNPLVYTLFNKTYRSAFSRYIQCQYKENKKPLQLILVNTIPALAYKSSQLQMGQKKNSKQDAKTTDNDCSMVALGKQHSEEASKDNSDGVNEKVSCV
In short: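 CHO cells stably expressing human HTR2A were plated for 18 h at 37 C, then loaded with calcium dye for 1 h. Compounds were preincubated 5 min at room temperature before DOI (4 nM solution) was added. Kinetic fluorescence was read for 3 min.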

[10] = molecular target: 5-hydroxytryptamine receptor 2A (Homo sapiens) (UniProt P28223); assay: 5-hydroxytryptamine receptor 2A (HTR2A) small molecule agonists, cell-based qHTS assay (AID 1963587); also: nearly all actives have a fitted effect of over 30% in size
In short: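 CHO cells stably expressing human HTR2A, plated 18 h, loaded with calcium dye 1 h at 37 C. Agonist mode: compounds added and intracellular calcium fluorescence recorded kinetically for 2 min at 1 sec intervals.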

[11] = molecular target: Muscarinic acetylcholine receptor M1 (Homo sapiens) (UniProt P11229); assay: Cholinergic receptor muscarinic 1 (CHRM1) small molecule antagonists, cell-based qHTS assay (AID 1963588); also: nearly all actives have a fitted effect of over 40% in size; also: potency is read from the fitted curve at half-maximal effect
Muscarinic acetylcholine receptor M1 (Homo sapiens), sequence (P11229 whole entry, looked up): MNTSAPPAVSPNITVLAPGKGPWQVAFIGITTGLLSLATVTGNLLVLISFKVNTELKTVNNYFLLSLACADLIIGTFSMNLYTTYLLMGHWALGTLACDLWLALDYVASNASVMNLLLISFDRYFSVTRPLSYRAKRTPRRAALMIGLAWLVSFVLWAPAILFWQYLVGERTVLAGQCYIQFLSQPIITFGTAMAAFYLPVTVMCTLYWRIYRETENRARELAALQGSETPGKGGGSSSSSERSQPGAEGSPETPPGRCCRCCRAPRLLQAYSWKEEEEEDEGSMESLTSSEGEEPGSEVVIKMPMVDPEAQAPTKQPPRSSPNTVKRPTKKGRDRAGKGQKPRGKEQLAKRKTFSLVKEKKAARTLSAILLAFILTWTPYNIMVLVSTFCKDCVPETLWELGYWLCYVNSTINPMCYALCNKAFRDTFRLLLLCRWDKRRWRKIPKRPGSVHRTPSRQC
In short: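 Compounds were tested at 15 concentrations in three independent runs. Dye-loaded CHRM1-CHO cells were exposed 5 min at room temperature before stimulation by acetylcholine added at 50nM. Intracellular calcium was read kinetically on FDSS for 3 min.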

[12] = cAMP Responsive Elements (CRE) small molecule agonists, cell-based qHTS assay (AID 1963590)
In short: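 HEK 293T cells stably bearing CRE-bla were plated at 2,000 cells per well and rested 18 h. Compounds, positive controls or DMSO were added for 3 h at 37 C. LiveBLAzer B/G substrate was then loaded for 2 h at room temperature.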

[13] = cAMP Responsive Elements (CRE) small molecule antagonists, cell-based qHTS assay (AID 1963591; active = well fitted inhibition curve with a large enough effect in the signal ratio in the repeat runs, not every such curve was filed as active; the % refers to the signal ratio)
In short: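 First, CRE-bla HEK293T cells settled 18 h at 37 C. Next, compound and 0.25 uM final NKH477 were applied for 3 h. Last, LiveBLAzer B/G substrate was loaded for 2 h at room temperature.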

[14] = molecular target: Beta-2 adrenergic receptor (Homo sapiens) (UniProt P07550); assay: Adrenergic beta2 receptor (ADRB2) small molecule antagonists, cell-based qHTS assay (AID 1963592); also: series mostly up to about 92 µM; nearly all actives have a fitted effect of over 50% in size
Beta-2 adrenergic receptor (Homo sapiens), sequence (P07550 whole entry, looked up): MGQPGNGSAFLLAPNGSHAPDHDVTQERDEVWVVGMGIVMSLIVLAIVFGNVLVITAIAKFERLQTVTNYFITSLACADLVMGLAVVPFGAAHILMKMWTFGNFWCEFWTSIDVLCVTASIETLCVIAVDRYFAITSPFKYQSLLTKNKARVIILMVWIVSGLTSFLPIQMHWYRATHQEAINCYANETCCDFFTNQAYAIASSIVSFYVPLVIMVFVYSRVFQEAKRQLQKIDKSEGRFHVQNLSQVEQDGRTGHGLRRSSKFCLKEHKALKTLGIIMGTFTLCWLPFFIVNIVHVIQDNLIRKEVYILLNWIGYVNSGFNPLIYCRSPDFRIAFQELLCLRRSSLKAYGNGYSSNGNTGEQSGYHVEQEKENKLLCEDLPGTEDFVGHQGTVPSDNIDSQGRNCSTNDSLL
In short: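 Assay format: CHO-ADRB2 cells, 18-20hr seeding at 37C/5% CO2, then compound plus 1nM isoproterenol agonist mix for 0.5hr RT. Homogeneous time-resolved fluorescence cAMP detection after 1hr, expressed as 665/615 nm ratio.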

[15] = molecular target: D(2) dopamine receptor (Homo sapiens) (UniProt P14416); assay: Dopamine D2 receptor (DRD2) small molecule agonists, cell-based qHTS assay (AID 1963594); also: nearly all actives have a fitted effect of over 35% in size
D(2) dopamine receptor (Homo sapiens), sequence (P14416 whole entry, looked up): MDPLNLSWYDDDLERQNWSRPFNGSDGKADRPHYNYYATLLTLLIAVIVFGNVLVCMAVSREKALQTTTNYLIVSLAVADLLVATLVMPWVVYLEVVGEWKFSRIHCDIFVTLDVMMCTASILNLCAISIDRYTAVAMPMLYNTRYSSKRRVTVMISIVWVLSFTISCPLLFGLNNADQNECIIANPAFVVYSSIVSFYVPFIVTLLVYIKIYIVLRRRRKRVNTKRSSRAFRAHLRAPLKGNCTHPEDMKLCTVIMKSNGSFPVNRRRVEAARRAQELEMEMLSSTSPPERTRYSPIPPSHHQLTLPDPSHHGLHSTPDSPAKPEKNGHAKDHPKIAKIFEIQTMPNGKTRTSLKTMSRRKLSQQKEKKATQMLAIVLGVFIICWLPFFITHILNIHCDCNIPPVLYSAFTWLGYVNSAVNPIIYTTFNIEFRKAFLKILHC
In short: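 HEK293 cells stably expressing human DRD2, pre-treated with PDE inhibitor Ro20-1724 (0.1 mM final) and compound 10 min at room temperature, then stimulated with NKH477 (200nM […]) for 30 min. cAMP read by HTRF (665/620 nm).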

[16] = molecular target: D(2) dopamine receptor (Homo sapiens) (UniProt P14416); assay: Dopamine D2 receptor (DRD2) small molecule antagonists, cell-based qHTS assay (AID 1963595; active = well fitted inhibition curve with a large enough effect in the signal ratio in the repeat runs, with a control signal flat; the % refers to the signal ratio; also: potency is read from the fitted curve at half-maximal effect)
In short: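 Stable D2 receptor HEK293 line, 24 h after seeding. Compound preincubated 10 min, then quinpirole (12 nM) with forskolin analogue NKH477 (200 nM), 30 min, room temperature. Detection by time-resolved FRET of cAMP.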

[17] = molecular target: Muscarinic acetylcholine receptor M1 (Homo sapiens) (UniProt P11229); assay: Cholinergic receptor muscarinic 1 (CHRM1) small molecule agonists, cell-based qHTS assay (AID 1963589); also: nearly all actives have a fitted effect of over 35% in size
In short: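 Homogeneous fluorescence calcium flux, agonist mode. Human M1-expressing CHO cells; compound dosed at 15 concentrations, three independent runs; signal sampled every 1 sec.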

[18] = p53 small molecule agonists, cell-based qHTS assay: qHTS cell viability counter screen (AID 1963581); also: nearly all actives have a fitted effect of over 45% in size
In short: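 ATP content measured by luminescence in HCT-116 p53RE-bla cells treated 16 h at 37 C, same wells as the reporter screen.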

[19] = p53 small molecule agonists, cell-based qHTS assay (AID 1963582; active = well fitted activation curve with a large enough effect in the signal ratio in the repeat runs, not every such curve was filed as active; the % refers to the signal ratio)
In short: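 16 h compound exposure (37 C) of p53 response element–bla cells, preceded by 5 h recovery at 37 C/5% CO2; read-out via LiveBLAzer B/G FRET substrate, 2 h RT, fluorescence intensity.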

[20] = molecular target: Beta-2 adrenergic receptor (Homo sapiens) (UniProt P07550); assay: Adrenergic beta2 receptor (ADRB2) small molecule agonists, cell-based qHTS assay (AID 1963593);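 also: CHO cells stably overexpressing human ADRB2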
In short: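 CHO cells stably over-expressing ADRB2 were plated overnight at 37C, then dosed with compounds plus a stimulation mix containing 100uM IBMX and 25uM Ro-20-1724 for 0.5hr at room temperature. cAMP was measured by HTRF competition, 1hr.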

Measured: Potency

O=C1C(=O)c2ccccc2C(O)=C1C1CCC(c2ccc(Cl)cc2)CC1 (centres undefined)
inactive: [1] | [3] | [4] | [5] | [6] | [7] | [8] | [9] | [10] | [11] | [12] | [13] | [14] | [15] | [16]
active: [2] 13.3 µM

O[C@@H](COc1cccc2ncccc12)CN1CCN(C2c3ccccc3[C@@H]3[C@H](c4ccccc42)C3(F)F)CC1 (some centres undefined)
inactive: [1] | [2] | [3] | [4] | [5] | [6] | [7] | [8] | [10] | [17] | [14] | [15] | [16]

CCn1c2ccccc2c2cc([N+](=O)[O-])ccc21
inactive: [1] | [2] | [3] | [4] | [5] | [6] | [7] | [8] | [9] | [11] | [17] | [13] | [14] | [15] | [16]

CCCCCCCCCCCCc1ccc(O)cc1
inactive: [2] | [3] | [4] | [5] | [6] | [7] | [8] | [9] | [10] | [14] | [15]
active: [1] 27.3 µM | [16] 61.1 µM

CC(CC1c2ccccc2CCc2ccccc21)CN(C)C (centres undefined)
active: [11] 0.0365 µM
inactive: [1] | [2] | [3] | [4] | [5] | [6] | [7] | [8] | [10] | [17] | [12] | [13] | [14] | [15]

CNc1ccc(O)cc1
inactive: [3] | [4] | [5] | [6] | [7] | [10] | [17]
active: [1] 54.4 µM | [2] 24.3 µM | [8] 25.7 µM

CC1=C(/C=C/C(C)=C/C=C/C(C)=C\C(=O)O)C(C)(C)CCC1
inactive: [1] | [3] | [4] | [5] | [6] | [7] | [8] | [13] | [14] | [16]
active: [2] 68.8 µM

COc1cc(C)ccc1C(C)C
inactive: [1] | [2] | [3] | [4] | [5] | [6] | [7] | [8] | [18] | [19] | [9] | [10] | [11] | [17] | [12] | [13] | [14] | [20] | [15] | [16]

N#Cc1cc2ccccc2c2ccccc12
inactive: [1] | [2] | [3] | [4] | [5] | [6] | [7] | [8] | [9] | [10] | [17] | [12] | [13] | [14] | [15] | [16]
